Laboratory results from the supplement of paper PMC10849652.
The full data set covers some 7,900 targets. This sample favours those with a hit. About 0.6% of all pairs of compound and target were hits. Values without a mark were called inactive.

How the values were obtained:
Test in all cases: log2 fold change, soluble protein after heating vs DMSO (PISA); higher = thermal stabilisation; K562 cells, 10 uM, 30 min; active = over 0.2 and 3.5 SD of the protein, either way, in both replicates (recomputed)
IRAK-1-4 Inhibitor I = compound: C1COCCN1CCN2C3=CC=CC=C3N=C2NC(=O)C4=CC(=CC=C4)[N+](=O)[O-] [IRAK-1-4 Inhibitor I]
In short: (§1)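 Soluble protein was quantified by TMTpro 16plex LC-MS/MS after channel sums were equalised. It was obtained as the supernatant after 21,000xg for 90 min from pooled aliquots of K562 cells (2×10^6 cells/mL, 10 μM compound, 30 min) heated for 3 min across 48°C-58°C and extracted in PBS with 0.5% NP-40 at 4°C. Thermal stability values are relative to control samples and come from duplicates. They are given as log2 fold changes.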

ibrutinib = compound: C=CC(=O)N1CCC[C@@H](n2nc(-c3ccc(Oc4ccccc4)cc3)c3c(N)ncnc32)C1 [ibrutinib]
In short: as §1

[1] = compound: CC(=O)c1cnc2ccc(-c3cc(Cl)c(O)c(Cl)c3)nc2c1N[C@H]1CC[C@H](CN(C)C)CC1
In short: as §1

ralimetinib = compound: CC(C)(C)Cn1c(N)nc2ccc(-c3[nH]c(C(C)(C)C)nc3-c3ccc(F)cc3)nc21 [ralimetinib]
In short: as §1

[2] = compound: CC(C)(O)CC(=O)NCCn1ccc2ncnc(Nc3ccc(Oc4cccc(C(F)(F)F)c4)c(Cl)c3)c21
In short: as §1

[3] = compound: CC(C)C1=C2N=C(C=C(N2N=C1)NCC3=CC=CC=C3)NCCCCCCN
In short: as §1

[4] = compound: CC(C)C[C@@H](C=O)NC(=O)[C@H](CC(C)C)NC(=O)[C@H](CC(C)C)NC(=O)OCc1ccccc1
In short: as §1

pinometostat = compound: CC(C)N(C[C@H]1O[C@@H](n2cnc3c(N)ncnc32)[C@H](O)[C@@H]1O)[C@H]1C[C@@H](CCc2nc3cc(C(C)(C)C)ccc3[nH]2)C1 [pinometostat]
In short: as §1

[5] = compound: CC1=C(C(CC(=O)N1)C2=CC=C(C=C2)C(F)(F)F)C(=O)NC3=C(C=C4C(=C3)C=NN4)F
In short: as §1

[6] = compound: CC1=C(C2=C(C=C1)C(=O)C3=CC=CC=C3N2CCCN)C
In short: as §1

[7] = compound: CC1=C(C=C(C=C1)NC(=O)C2=CC(=CC=C2)C(C)(C)C#N)NC3=CC4=C(C=C3)N=CN(C4=O)C
In short: as §1

[8] = compound: CC1=C(C=C(C=C1)NC(=O)C2=CC(=CC=C2)N(C)C)NC(=O)C3=CC=C(C=C3)O
In short: as §1

[9] = compound: CC1=CC=C(C=C1)SC2=C3C=C(SC3=CN=C2)C(=O)N
In short: as §1

[10] = compound: CC1=NC(=CC=C1)C2=C(N=C(N2)C(C)(C)C)C3=CC4=NC=CN=C4C=C3
In short: as §1

Nexturastat A = compound: CCCCN(Cc1ccc(C(=O)NO)cc1)C(=O)Nc1ccccc1 [Nexturastat A]
In short: as §1

vemurafenib = compound: CCCS(=O)(=O)Nc1ccc(F)c(C(=O)c2c[nH]c3ncc(-c4ccc(Cl)cc4)cc23)c1F [vemurafenib]
In short: as §1

[11] = compound: CCCS(=O)(=O)Nc1ccc(F)c(C(=O)c2c[nH]c3ncc(Cl)cc23)c1F
In short: as §1

[12] = compound: CCCc1cc(C)[nH]c(=O)c1CNC(=O)c1cc(-c2ccnc(N3CCN(C)CC3)c2)cc2c1cnn2C(C)C
In short: as §1

givinostat = compound: CCN(CC)Cc1ccc2cc(COC(=O)Nc3ccc(C(=O)NO)cc3)ccc2c1 [givinostat]
In short: as §1

barasertib = compound: CCN(CCCOc1ccc2c(Nc3cc(CC(=O)Nc4cccc(F)c4)[nH]n3)ncnc2c1)CCOP(=O)(O)O [barasertib]
In short: as §1

Chain of UniProt P16278 (P16278 whole entry, looked up): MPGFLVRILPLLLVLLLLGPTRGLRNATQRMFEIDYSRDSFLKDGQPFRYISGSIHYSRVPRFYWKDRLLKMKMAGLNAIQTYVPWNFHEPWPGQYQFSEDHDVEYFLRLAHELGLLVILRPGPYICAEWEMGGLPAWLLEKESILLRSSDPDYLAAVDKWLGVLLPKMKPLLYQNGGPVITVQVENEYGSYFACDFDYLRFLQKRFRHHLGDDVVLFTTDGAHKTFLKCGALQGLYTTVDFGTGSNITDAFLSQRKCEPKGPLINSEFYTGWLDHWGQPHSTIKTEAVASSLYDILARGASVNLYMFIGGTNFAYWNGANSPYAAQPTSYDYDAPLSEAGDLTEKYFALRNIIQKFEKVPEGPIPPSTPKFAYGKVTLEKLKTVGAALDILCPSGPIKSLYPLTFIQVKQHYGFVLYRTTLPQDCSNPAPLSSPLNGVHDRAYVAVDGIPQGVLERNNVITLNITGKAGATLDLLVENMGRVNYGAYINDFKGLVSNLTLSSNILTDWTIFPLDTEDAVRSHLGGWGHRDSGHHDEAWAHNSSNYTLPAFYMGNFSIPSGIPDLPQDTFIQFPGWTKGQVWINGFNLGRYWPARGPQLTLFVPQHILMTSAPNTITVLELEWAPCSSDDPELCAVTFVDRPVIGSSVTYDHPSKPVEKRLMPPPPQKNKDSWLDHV
Chain of UniProt P22087 (P22087 whole entry, looked up): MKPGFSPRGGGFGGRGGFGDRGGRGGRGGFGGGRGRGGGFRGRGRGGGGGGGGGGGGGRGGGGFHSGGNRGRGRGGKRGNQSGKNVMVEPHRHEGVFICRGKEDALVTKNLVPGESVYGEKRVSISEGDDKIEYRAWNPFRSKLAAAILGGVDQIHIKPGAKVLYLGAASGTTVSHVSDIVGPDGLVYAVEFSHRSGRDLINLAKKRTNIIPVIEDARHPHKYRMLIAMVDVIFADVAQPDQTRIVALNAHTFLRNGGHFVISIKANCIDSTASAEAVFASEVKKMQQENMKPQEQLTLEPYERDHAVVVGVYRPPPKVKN
Chain of UniProt O60725 (O60725 whole entry, looked up): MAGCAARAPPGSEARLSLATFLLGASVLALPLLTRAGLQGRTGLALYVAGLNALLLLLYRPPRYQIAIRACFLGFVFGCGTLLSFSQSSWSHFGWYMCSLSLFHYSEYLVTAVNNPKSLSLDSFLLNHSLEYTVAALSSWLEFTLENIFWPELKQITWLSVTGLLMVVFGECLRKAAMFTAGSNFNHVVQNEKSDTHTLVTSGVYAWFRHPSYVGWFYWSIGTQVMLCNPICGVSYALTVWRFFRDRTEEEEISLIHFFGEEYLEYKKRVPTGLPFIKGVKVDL
Chain of UniProt P21333 (P21333 whole entry, looked up): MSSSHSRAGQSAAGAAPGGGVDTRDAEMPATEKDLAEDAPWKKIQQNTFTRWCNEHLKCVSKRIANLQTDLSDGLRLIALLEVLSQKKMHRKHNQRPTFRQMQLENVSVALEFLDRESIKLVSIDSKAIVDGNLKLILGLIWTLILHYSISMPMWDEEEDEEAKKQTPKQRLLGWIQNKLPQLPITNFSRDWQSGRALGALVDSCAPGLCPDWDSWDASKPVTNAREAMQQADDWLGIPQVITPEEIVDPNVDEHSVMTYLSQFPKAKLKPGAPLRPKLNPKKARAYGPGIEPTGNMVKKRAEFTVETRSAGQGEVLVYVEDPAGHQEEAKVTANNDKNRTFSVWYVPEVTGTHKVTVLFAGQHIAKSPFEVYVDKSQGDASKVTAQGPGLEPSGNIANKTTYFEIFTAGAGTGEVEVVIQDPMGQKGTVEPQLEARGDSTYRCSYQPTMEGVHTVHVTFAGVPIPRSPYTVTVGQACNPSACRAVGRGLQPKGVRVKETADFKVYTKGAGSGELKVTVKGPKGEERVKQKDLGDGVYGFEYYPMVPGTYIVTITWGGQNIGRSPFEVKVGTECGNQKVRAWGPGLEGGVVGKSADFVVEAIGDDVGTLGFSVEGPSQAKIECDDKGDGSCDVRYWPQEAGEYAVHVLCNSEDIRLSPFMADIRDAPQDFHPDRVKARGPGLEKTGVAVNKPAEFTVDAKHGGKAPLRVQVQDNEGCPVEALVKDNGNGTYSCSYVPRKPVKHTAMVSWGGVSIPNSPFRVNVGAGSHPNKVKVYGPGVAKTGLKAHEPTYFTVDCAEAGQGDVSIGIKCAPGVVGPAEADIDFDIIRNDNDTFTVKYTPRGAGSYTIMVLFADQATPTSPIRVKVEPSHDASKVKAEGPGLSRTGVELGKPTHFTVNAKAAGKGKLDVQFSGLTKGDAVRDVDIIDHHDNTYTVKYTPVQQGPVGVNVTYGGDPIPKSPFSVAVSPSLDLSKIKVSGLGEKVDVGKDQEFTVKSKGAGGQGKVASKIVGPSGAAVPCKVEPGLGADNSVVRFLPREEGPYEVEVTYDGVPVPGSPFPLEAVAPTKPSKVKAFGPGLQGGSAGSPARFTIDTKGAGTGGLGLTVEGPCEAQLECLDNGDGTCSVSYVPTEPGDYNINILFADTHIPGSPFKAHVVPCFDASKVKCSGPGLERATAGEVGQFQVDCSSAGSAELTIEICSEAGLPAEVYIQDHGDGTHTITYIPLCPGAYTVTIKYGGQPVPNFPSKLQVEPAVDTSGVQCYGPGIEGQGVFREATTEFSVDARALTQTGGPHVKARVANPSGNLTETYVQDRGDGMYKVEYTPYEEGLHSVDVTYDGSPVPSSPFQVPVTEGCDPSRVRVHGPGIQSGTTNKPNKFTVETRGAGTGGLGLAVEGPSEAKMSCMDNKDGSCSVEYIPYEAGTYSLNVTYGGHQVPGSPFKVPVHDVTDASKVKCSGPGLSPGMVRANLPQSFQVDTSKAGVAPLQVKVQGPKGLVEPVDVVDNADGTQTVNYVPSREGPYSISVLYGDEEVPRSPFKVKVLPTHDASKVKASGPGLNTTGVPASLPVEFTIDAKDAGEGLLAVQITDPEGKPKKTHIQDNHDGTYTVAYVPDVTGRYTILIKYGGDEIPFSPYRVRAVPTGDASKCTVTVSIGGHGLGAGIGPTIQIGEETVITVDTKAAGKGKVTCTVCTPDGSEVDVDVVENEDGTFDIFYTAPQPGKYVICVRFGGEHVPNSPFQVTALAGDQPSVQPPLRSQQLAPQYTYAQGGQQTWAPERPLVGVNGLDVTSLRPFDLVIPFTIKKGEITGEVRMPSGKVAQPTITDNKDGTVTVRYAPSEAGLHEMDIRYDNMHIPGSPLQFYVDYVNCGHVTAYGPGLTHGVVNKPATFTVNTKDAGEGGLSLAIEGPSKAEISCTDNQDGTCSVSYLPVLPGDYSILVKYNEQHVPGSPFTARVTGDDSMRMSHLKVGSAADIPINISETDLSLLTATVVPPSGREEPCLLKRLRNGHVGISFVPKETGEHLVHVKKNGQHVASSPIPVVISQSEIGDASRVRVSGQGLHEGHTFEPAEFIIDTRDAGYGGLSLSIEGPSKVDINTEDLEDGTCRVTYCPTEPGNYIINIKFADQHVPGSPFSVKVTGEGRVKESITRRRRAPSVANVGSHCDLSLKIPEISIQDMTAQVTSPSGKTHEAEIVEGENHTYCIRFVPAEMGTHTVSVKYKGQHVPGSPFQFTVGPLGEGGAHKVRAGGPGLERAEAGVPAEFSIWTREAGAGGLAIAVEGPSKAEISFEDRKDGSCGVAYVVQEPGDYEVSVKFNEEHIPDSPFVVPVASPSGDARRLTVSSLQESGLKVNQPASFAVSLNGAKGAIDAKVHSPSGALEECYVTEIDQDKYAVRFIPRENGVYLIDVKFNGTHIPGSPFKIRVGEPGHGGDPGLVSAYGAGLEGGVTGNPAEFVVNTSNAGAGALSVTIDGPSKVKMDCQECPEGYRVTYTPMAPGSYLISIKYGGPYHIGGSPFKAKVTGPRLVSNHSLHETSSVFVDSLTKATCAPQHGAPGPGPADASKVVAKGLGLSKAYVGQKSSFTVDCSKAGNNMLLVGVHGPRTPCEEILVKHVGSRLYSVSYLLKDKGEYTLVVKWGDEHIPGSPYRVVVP
Chain of UniProt Q13907 (Q13907 whole entry, looked up): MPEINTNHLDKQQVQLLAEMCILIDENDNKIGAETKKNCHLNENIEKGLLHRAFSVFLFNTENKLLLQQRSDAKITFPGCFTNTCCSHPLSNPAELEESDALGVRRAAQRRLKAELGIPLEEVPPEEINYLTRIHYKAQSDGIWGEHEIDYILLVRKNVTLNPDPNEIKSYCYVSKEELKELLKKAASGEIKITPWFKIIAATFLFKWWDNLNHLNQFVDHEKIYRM
Chain of UniProt P49448 (P49448 whole entry, looked up): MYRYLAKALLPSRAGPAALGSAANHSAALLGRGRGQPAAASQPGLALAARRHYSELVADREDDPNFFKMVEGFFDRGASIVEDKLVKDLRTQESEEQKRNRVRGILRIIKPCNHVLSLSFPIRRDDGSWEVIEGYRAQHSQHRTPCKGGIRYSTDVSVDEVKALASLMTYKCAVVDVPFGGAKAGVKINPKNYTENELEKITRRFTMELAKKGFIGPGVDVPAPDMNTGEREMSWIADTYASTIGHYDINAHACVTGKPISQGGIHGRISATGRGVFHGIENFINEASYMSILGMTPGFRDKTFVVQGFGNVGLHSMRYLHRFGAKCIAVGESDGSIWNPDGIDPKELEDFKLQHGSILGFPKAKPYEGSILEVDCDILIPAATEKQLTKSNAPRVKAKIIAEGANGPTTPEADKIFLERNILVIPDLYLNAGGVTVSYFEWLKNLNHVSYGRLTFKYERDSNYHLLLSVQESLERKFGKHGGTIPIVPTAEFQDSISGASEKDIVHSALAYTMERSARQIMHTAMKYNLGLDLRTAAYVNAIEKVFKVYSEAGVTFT

Target | log2 fold change (IRAK-1-4 Inhibitor I) | log2 fold change (ibrutinib) | log2 fold change [1] | log2 fold change (ralimetinib) | log2 fold change [2] | log2 fold change [3] | log2 fold change [4] | log2 fold change (pinometostat) | log2 fold change [5] | log2 fold change [6] | log2 fold change [7] | log2 fold change [8] | log2 fold change [9] | log2 fold change [10] | log2 fold change (Nexturastat A) | log2 fold change (vemurafenib) | log2 fold change [11] | log2 fold change [12] | log2 fold change (givinostat) | log2 fold change (barasertib)
GMEB1 (UniProt Q9Y692) | -0.033 | -0.031 | -0.021 | 0.01 | -0.039 | -0.044 | -0.031 | 0.022 | 0.011 | -0.297 (active) | 0.088 | 0.041 | 0.04 | 0.014 | -0.041 | -0.048 | 0.154 | 0.047 | 0.058 | 0.008
GNL1 (UniProt P36915) | 0.07 | 0.037 | 0.046 | 0.011 | -0.063 | -0.03 | -0.014 | -0.006 | -0.037 | -0.086 | 0.019 | -0.014 | 0.032 | 0.036 | -0.031 | -0.01 | 0.081 | 0.002 | -0.033 | 0.017
ICMT (UniProt O60725) | 0.039 | 0.182 | 0.248 | 0.163 | -0.032 | -0.472 (active) | -0.051 | -0.02 | -0.171 | 0.147 | -0.048 | -0.085 | -0.079 | 0.072 | -0.204 | 0 | -0.103 | 0.064 | -0.037 | 0.022
HEXB (UniProt P07686) | 0.06 | 0.004 | 0.003 | -0.068 | -0.004 | -0.14 | 0.003 | -0.025 | -0.015 | -0.03 | 0 | 0.029 | 0.028 | 0.022 | -0.078 | -0.003 | -0.001 | -0.019 | -0.016 | -0.015
FBL (UniProt P22087) | -0.094 | 0.048 | -0.03 | 0.17 | 0.146 | 0.199 | 0.184 | 0.319 | -0.031 | 0.206 | -0.039 | 0.062 | -0.146 | -0.077 | 0.243 | -0.11 | -0.058 | 0.165 | 0.138 | -0.106
HIC2 (UniProt Q96JB3) | -0.073 | 0.123 | 0.024 | 0.218 | 0.065 | -0.07 | -0.03 | 0.143 | 0.015 | 0.088 | 0.039 | 0.028 | -0.005 | -0.093 | 0.131 | 0.009 | 0.123 | -0.005 | -0.035 | -0.033
FUCA1 (UniProt P04066) | -0.003 | 0.018 | -0.049 | -0.067 | 0.056 | -0.054 | 0.003 | -0.03 | -0.008 | -0.199 | 0.03 | 0.009 | 0.021 | 0.092 | -0.054 | -0.007 | 0.066 | -0.016 | 0 | 0.012
GSK3A (UniProt P49840) | 0.099 | 0.011 | 0.303 (active) | -0.061 | -0.107 | 0.011 | -0.022 | -0.031 | 0.011 | 0.022 | -0.025 | 0.009 | 0.197 | 0.021 | -0.094 | -0.023 | -0.003 | -0.039 | -0.053 | 0.014
GLUD2 (UniProt P49448) | 0.025 | 0.045 | 0.113 | 0 | 0.098 | -0.041 | 0.014 | -0.013 | -0.098 | 0.127 | 0.104 | 0.006 | -0.062 | -0.015 | -0.045 | 0.017 | 0.006 | 0.238 | -0.107 | 0.015
IDI1 isoform 2 (UniProt Q13907) | 0.052 | 0.034 | -0.01 | -0.04 | 0.1 | 0.077 | -0.002 | -0.012 | 0.04 | -0.099 | -0.017 | -0.007 | -0.015 | 0.003 | -0.082 | 0.005 | -0.029 | -0.185 | -0.219 | 0.024
FANCD2 isoform 1 (UniProt Q9BXW9) | -0.002 | 0.025 | -0.155 | -0.082 | -0.029 | -0.354 (active) | -0.266 | 0.062 | 0.002 | -0.369 (active) | 0.003 | -0.007 | 0.027 | -0.035 | -0.09 | 0.033 | 0.099 | -0.031 | 0.017 | 0.043
HK2 (UniProt P52789) | -0.007 | -0.01 | -0.096 | -0.037 | -0.046 | 0.096 | -0.022 | -0.001 | 0.063 | 0.034 | -0.257 (active) | -0.028 | 0 | 0.019 | 0.017 | 0.003 | 0.027 | -0.041 | -0.016 | 0.051
FANCI (UniProt Q9NVI1) | -0.043 | -0.082 | -0.148 | -0.008 | -0.146 | -0.377 (active) | -0.136 | 0.006 | -0.038 | -0.098 | 0.012 | 0.018 | 0.01 | 0.046 | -0.054 | 0.016 | 0.087 | 0.009 | 0.043 | 0.029
FLNA (UniProt P21333) | -0.046 | -0.111 | 0.031 | 0.035 | -0.086 | -0.112 | 0.049 | 0.081 | -0.017 | -0.027 | -0.03 | -0.049 | 0.015 | 0.006 | 0.092 | 0.021 | 0.075 | 0.044 | 0.092 | 0.019
HIP1R (UniProt O75146) | 0.029 | -0.027 | -0.022 | 0.01 | -0.034 | -0.059 | -0.003 | 0 | -0.004 | 0.138 | -0.028 | -0.053 | 0.003 | -0.002 | -0.047 | -0.026 | 0.036 | -0.006 | 0.059 | 0.041
GLB1 (UniProt P16278) | 0.041 | 0.033 | -0.005 | -0.009 | 0.048 | -0.282 (active) | 0.062 | 0.021 | 0.014 | -0.015 | -0.051 | -0.026 | -0.033 | -0.038 | 0.086 | -0.017 | -0.007 | 0.003 | 0.002 | -0.027
